Source: PubChem BioAssay (Tox21)
Inconclusive results are not listed. Active and inactive are the calls of the source. Calls follow the shape of the full dose curve.

Test: qHTS assay to identify small molecule antagonists of the estrogen receptor alpha (ER-alpha) signaling pathway using the BG1 cell line (AID 743080);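 also: BG1 cells stimulated with 17beta-estradiol alongside compound; nearly all actives have a fitted effect of over 25% in size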
Conditions: BG1Luc4E2 ERE-luciferase antagonist mode, luminescence; series mostly up to 70.3 µM; activity change, negative = inhibition: at the top concentration
Excerpt: National Center for Advancing Translational Sciences [NCATS]
NIH Chemical Genomics Center [NCGC]
U.S. Environmental Protection Agency [EPA]
National Institutes of Environmental Health Sciences [NIEHS]
National Toxicology Program [NTP]
U.S. Food and Drug Administration [FDA]
Estrogen receptor (ER), a nuclear hormone receptor, plays an important role in development, metabolic homeostasis and reproduction. Endocrine disrupting chemicals (EDCs) and their interactions with steroid hormone receptors like ER causes disruption of normal endocrine function. Therefore, it is important to understand the effect of environmental chemicals on the ER signaling pathway. To identify ER antagonists, BG1-Luc-4E2 cell line (provided by Dr. Michael Denison from University of California) has been used to screen the Tox21 10K compound library. BG1Luc4E2 cell line endogenously expresses full-length ER-alpha and is stably transfected with a plasmid containing four estrogen responsive elements (ERE) upstream of a luciferase reporter gene.
Tox21 Assay Protocol Summary:
BG1-Luc-4E2 cells were cultured in phenol red free assay medium containing 10% charcoal stripped FBS for 5 days before the assay was performed. The cells were dispensed at 4,000 cells/4 uL of assay medium per well into white wall/solid-bottom 1536-well plates using a Multidrop Combi (ThermoFisher Scientific, Waltham, MA) dispenser. The assay plates were incubated at a 37C and 5% CO2 for 24 h, and then 23 nL of compounds dissolved in DMSO, positive controls or DMSO only was transferred to the assay plate using a Pintool station (Kalypsys, San Diego, CA), followed by addition of 1 uL of 17beta-estradiol in assay medium using a Flying Reagent Dispenser (Aurora Discovery, San Diego, CA). After the plates were incubated at 37 C and 5% CO2 for 21.5 h, 1 uL of CellTiter-Fluor reagent (Promega, Madison, WI) of measuring cytotoxicity was added using Flying Reagent Dispenser (FRD) to each well. The assay plates were incubated at 37 C and 5% CO2 for additional 30 min and the fluorescence intensity was quantified by a ViewLux plate reader (PerkinElmer, Shelton, CT). For measuring luciferase reporter gene activity, 4 uL of ONE-Glo reagent (Promega) was added to each plate using an FRD and luminescence was quantified by a ViewLux plate reader after 30 min incubation at room temperature.
% is scaled to controls: 0 for no effect and ±100 for the full control effect; potency is read from the fitted curve at half-maximal effect.

Row | Structure (SMILES) | activity change, negative = inhibition | Potency
1 | CN1CCC(OC(c2ccccc2)c2ccccc2)CC1 | -7.86% [at 32.5 µM] (inactive) | –
2 | O=C(Cl)c1ccc([N+](=O)[O-])cc1 | 9.37% (inactive) | –
3 | CC(=O)CC(=O)c1ccccc1 | -6.96% [at 95 µM] (inactive) | –
4 | c1ccc(CNCc2ccccc2)cc1 | 19.7% (inactive) | –
5 | O=C(Nc1ccccc1)OCC(CN1CCCCC1)OC(=O)Nc1ccccc1 (stereo not given) | 0.682% [at 32.5 µM] (inactive) | –
6 | CCCCOC(=O)/C=C\C(=O)OCCCC | -13.2% [at 95 µM] (inactive) | –
7 | O=c1c2ccccc2nnn1CCl | 14.1% (inactive) | –
8 | O=C1CCCCCO1 | 2.18% [at 95 µM] (inactive) | –
9 | COc1ccc2[nH]c(S(=O)Cc3ncc(C)c(OC)c3C)nc2n1 (stereo not given) | -8.22% (inactive) | –
10 | NC[C@H]1O[C@H](O[C@H]2[C@H](O)[C@@H](O[C@H]3O[C@H](CO)[C@@H](O)[C@H](N)[C@H]3O)[C@H](N)C[C@@H]2N)[C@H](O)[C@@H](O)[C@@H]1O | – | inactive
11 | CC(C)(C)C1CCCCC1O (stereo not given) | -0.723% (inactive) | –
12 | ClC(Cl)(Cl)c1ccc(C(Cl)(Cl)Cl)cc1 | 4.27% (inactive) | –
13 | CCN1CCC[C@H]1CNC(=O)c1c(OC)ccc(Br)c1OC | 1.18% (inactive) | –
14 | CCCCCCCCN(C)C | 2.88% (inactive) | –
15 | CC/C(=C\C(=N/O)C(N)=O)C(C)[N+](=O)[O-] (stereo not given) | 6.37% (inactive) | –
16 | NCCCN(CCO)CCO | -1.44% (inactive) | –
17 | Cc1occc1S | 13.2% (inactive) | –
18 | CN(C)CC[C@@H](c1ccc(Br)cc1)c1ccccn1 | -0.601% (inactive) | –
19 | Cc1ccc(C(=O)C(C)CN2CCCCC2)cc1 (stereo not given) | – | inactive
20 | CCOC(=O)C1=NN(c2ccccc2)C(=O)C1 | -9.62% (inactive) | –

Row | Structure (SMILES) | activity change, negative = inhibition | Potency
21 | Cc1nc2ccccc2n1Cc1ccc(Cl)cc1 | – | 2.37 µM (active)
22 | CN1CCN(C2=Nc3cc(Cl)ccc3Nc3ccccc32)CC1 | -1.35% (inactive) | –
23 | CC[C@H](C)[C@@H](C(=O)O)n1sc2ccccc2c1=O | 5.76% (inactive) | –
24 | Nc1cnn([C@@H]2O[C@H](CO)[C@@H](O)[C@H]2O)c(=O)n1 | -12.2% (inactive) | –
25 | COC(=O)C(C)=O | 2.37% [at 95 µM] (inactive) | –
26 | CN1CCC[C@@H]1c1cccnc1 | -22.8% (inactive) | –
27 | CC(C)(C)c1cc(CO)cc(C(C)(C)C)c1O | – | 69.9 µM (active)
28 | CCC(C)N(C)C(=O)c1cc2ccccc2c(-c2ccccc2Cl)n1 (stereo not given) | 6.61% (inactive) | –
29 | Oc1ccc(Sc2ccc(O)cc2)cc1 | -18.2% (inactive) | –
30 | CCCCCOC(=O)COc1cc(N2C(=O)C3=C(CCCC3)C2=O)c(F)cc1Cl | 15.9% (inactive) | –
31 | C=Cc1c(C)c2cc3[nH]c(cc4nc(cc5nc(cc1[nH]2)C(C)=C5CCC(=O)O)C(CCC(=O)O)=C4C)c(C)c3C=C | 19.4% (inactive) | –
32 | Oc1ccc2c(c1)OCO2 | -6.2% (inactive) | –
33 | C=CCCCCCC | -0.0137% (inactive) | –
34 | CCCOc1ccc2nc(NC(=O)OC)[nH]c2c1 | 5.13% (inactive) | –
35 | CCCCCCCCC(CO)CCCCCC (stereo not given) | -1.56% (inactive) | –
36 | O=C(O)Cn1c(C(=O)Nc2nc(-c3ccccc3Cl)cs2)cc2ccccc21 | 2.62% (inactive) | –
37 | NC1CCN(c2nc3c(cc2F)c(=O)c(C(=O)O)cn3-c2ccc(F)cc2F)C1 (stereo not given) | -18.4% (inactive) | –
38 | O=S(=O)(O)c1ccc(O)c2ncccc12 | -0.0533% (inactive) | –
39 | CCCCOc1cc(C(=O)OCCN(CC)CC)ccc1N | -3.4% [at 32.5 µM] (inactive) | –
40 | CC(=O)SCc1ccco1 | -6.22% (inactive) | –
